In the library only some 12% were active in any assay of this set; here they are far more common.
HP1b chromo inh: HTS for Inhibitors of HP1-beta Chromodomain Interactions with Methylated Histone Tails; Chromobox protein homolog 1 (Homo sapiens), P83916; AlphaScreen HP1-beta / biotin-H3K9me3 peptide binding; Potency, µM (highest dose often 114 µM), for the others: top-dose activity change, negative = inhibition, actives largely listed as inhibitors; 0.56% of 390,000 active; AID 540317, 2011; also: nearly all actives have a fitted effect of over 70% in size
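Compound inhibition of the preformed complex between 50 nM HP1-beta and 50 nM biotinylated H3K9me3 peptide was read by AlphaScreen. Buffer was PBS pH 7.4 with 0.01% Tween-20. Incubations ran 30 min at room temperature, with 10 ug/mL donor/acceptor beads.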
G9a block: qHTS Assay for Inhibitors of Histone Lysine Methyltransferase G9a; Histone-lysine N-methyltransferase EHMT2 (Homo sapiens), Q96KQ7; G9a H3K9 monomethylation, AlphaScreen, 2 h; Potency, µM (top dose mostly 102 µM), for the others: top-dose activity, negative = inhibition, hits mostly inhibitors; 8.8% of 350,000 active; also: % is scaled to controls: 0 for no effect and ±100 for the full control effect; nearly all actives have a fitted effect of over 75% in size
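Signal arises when biotinylated H3K9 peptide, once monomethylated, bridges streptavidin donor and antibody-captured acceptor beads. Enzyme at 20 nM was preincubated 15 min with test compounds; peptide 500 nM and SAM 20 uM then reacted for 2 h.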
TDP1 inh: qHTS Assay for Inhibitors of Tyrosyl-DNA Phosphodiesterase (TDP1); Tyrosyl-DNA phosphodiesterase 1 (Homo sapiens), Q9NUW8; recombinant TDP1, AlphaScreen DNA substrate cleavage; Potency, µM (highest dose often 130 µM), without a hit: top-dose activity change, negative = inhibition, most hits filed as inhibitors; 0.28% of 350,000 active; AID 485290, 2010; also: % is scaled to controls: 0 for no effect and ±100 for the full control effect; nearly all actives have a fitted effect of over 40% in size
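Signal: AlphaScreen proximity between streptavidin donor and anti-FITC acceptor beads on intact substrate. Reaction: Tdp1 1 nM, substrate 15 nM final, 5 min RT after 15 min compound preincubation.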
Sfp inh: qHTS Assay for Inhibitors of Bacillus subtilis Sfp phosphopantetheinyl transferase (PPTase); Biochemical Sfp PPTase activity, qHTS; 3.5% of 310,000 active; AID 1490, 2009; Potency, µM, for inactives: largest response in the series, negative = inhibition, usual class: inhibitors;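 also: the enzyme is Sfp with the accession as filed and its product quenches rhodamine fluorescence; 0% = enzyme reaction without inhibitor and -100% = no enzyme wells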
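Reaction rates are the 30-min fluorescence difference (ex 525, em 598 nm) in wells containing 15 nM Sfp, 5 uM rhodamine-CoA and 12.5 uM BHQ-2-YbbR at pH 7.6 with 10 mM MgCl2.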
JMJD2A Tudor: qHTS Assay for Inhibitors of JMJD2A-Tudor Domain | AlphaScreen JMJD2A-Tudor / H3K4me3 peptide binding | Lysine-specific demethylase 4A (Homo sapiens), O75164 | AID 504339, 2011 | Potency, µM (top dose mostly 114 µM), without a hit: at the top dose activity change, negative = inhibition, hits mostly inhibitors | 4.4% of 390,000 active; also: % is scaled to controls: 0 for no effect and ±100 for the full control effect; nearly all actives have a fitted effect of over 50% in size
Target sequence (O75164 whole entry, looked up, the tested form may be a part): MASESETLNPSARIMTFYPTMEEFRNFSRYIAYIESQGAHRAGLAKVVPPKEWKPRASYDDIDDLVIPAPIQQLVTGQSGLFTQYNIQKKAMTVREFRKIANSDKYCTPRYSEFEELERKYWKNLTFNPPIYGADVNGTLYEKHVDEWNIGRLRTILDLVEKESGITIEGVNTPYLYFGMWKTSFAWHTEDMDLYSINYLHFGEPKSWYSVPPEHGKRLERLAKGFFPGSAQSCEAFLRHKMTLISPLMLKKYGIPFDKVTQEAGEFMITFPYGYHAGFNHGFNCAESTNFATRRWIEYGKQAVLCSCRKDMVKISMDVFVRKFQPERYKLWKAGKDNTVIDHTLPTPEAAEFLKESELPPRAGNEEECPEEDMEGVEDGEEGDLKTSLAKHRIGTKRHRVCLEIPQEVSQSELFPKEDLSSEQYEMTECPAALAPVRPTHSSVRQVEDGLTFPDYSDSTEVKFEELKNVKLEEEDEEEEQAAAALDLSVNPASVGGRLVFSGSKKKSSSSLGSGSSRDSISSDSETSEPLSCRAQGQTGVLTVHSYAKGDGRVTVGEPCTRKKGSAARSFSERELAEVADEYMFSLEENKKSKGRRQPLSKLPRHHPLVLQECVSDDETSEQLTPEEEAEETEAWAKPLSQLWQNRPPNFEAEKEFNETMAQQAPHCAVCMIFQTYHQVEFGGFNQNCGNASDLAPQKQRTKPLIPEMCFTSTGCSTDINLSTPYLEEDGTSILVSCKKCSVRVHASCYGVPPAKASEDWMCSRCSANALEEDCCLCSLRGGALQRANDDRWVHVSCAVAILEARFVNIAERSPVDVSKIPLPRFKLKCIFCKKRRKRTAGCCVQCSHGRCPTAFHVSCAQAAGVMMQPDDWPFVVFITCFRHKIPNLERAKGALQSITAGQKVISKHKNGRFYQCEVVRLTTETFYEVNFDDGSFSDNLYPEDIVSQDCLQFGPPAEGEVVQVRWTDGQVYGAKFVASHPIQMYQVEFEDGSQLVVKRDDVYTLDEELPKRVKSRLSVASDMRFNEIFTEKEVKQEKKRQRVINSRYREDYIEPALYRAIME
BAZ2B inh: qHTS Assay for Inhibitors of BAZ2B; Bromodomain adjacent to zinc finger domain protein 2B (Homo sapiens), Q9UIF8; AlphaScreen BAZ2B-H3K14Ac peptide displacement; Potency, µM (series often up to 114 µM), inactives show top-dose activity change, negative = inhibition, usual class: inhibitors; 4.4% of 360,000 active; AID 504333, 2011; also: % is scaled to controls: 0 for no effect and ±100 for the full control effect; nearly all actives have a fitted effect of over 60% in size
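Compounds, titrated to a top concentration of 110 uM, were incubated 30 min at room temperature with preformed BAZ2B/acetyl-K14 H3 peptide complex (50 nM each). Proximity signal was measured by AlphaScreen after 20 min with beads.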
* marks the source's active call; other numbers are inactive results; u = inconclusive; x = no result shown; ! = repeats disagree; [ ] = another dose, or the depositor's remark. Calls follow the shape of the dose curve; as a rule, active = well fitted curve in the direction sought with a large enough effect; inconclusive = small, poorly fitted or top-dose-only effect, or another doubt; inactive = no such curve, though single readings can be large; an effect the other way counts as inactive or inconclusive. Potency is read from the fitted curve at half-maximal effect.

SMILES | HP1b chromo inh | G9a block | TDP1 inh | Sfp inh | JMJD2A Tudor | BAZ2B inh
CC(=O)c1ccc2c(c1)N(CCCN1CCN(CCO)CC1)c1ccccc1S2 | x | u | x | -9% | x | x
Cc1cccc([C@@H]2C[C@H]3CN(Cc4cccc(Cl)c4)C(=O)[C@]34CCCN24)n1 | 18% | 40µM* | x | -7% | -2% | -21%
O=C(O)CCC(=O)Nc1ccccc1Oc1ccccc1 | 1% | -11% | -3% | 9% | 20µM* | -21%
CC(C(=O)NCc1cccnc1)c1ccc([N+](=O)[O-])cc1 (centres undefined) | 35% | 1% | 4% | 4% | -10% | -8%
CCOC(=O)C[C@@H](C(=O)OCC)[C@@H]1CCCCC1=O | x | x | 6%[21 µM] | -10% | x | x
Cc1ccc(S(=O)(=O)Cc2ccc(C(=O)N3CCN(c4cccc(C)c4C)CC3)o2)cc1 | -6% | -3% | 5% | -10% | u | -34%
O=C(NCCc1ccccc1)c1cc2sccc2n1Cc1ccccc1 | -7% | 3% | 0% | -1% | u | 89µM*
N#Cc1c(NC(=O)CSc2ncc(-c3ccccc3)n2CC2CCCO2)sc2c1CCCC2 (centres undefined) | -26% | 11µM* | 7% | 15% | u | u
COCC(C)n1c(C)cc(C(=O)Cn2nc(C(=O)O)c3ccccc3c2=O)c1C (centres undefined) | -17% | 45µM* | 1% | 14% | -34% | -32%
CSc1cccc(NC(=O)Nc2ccccc2OCc2cc(=O)n3cc(C)ccc3n2)c1 | 23%[57 µM] | -3%[59 µM] | 0% | x | -10% | 4%
CCOc1ccc(-c2nc3c(c(SCC(=O)N4CCCCC4)n2)Cc2ccccc2O3)cc1 | 21% | -24%[59 µM] | -1% | x | -8% | -4%
O=C1CCCCC1Sc1nnc(Cc2cccs2)n1CCc1ccccc1 (centres undefined) | -23% | -25%[59 µM] | 5% | -14% | 79µM* | -8%
COC(=O)[C@@]1(Cc2ccccc2)[C@H]2c3cc(C(=O)N4CCCC4)n(Cc4ccc(C(F)(F)F)nc4)c3C[C@H]2CN1C(=O)c1ccccc1 | x | x | 14% | 3% | x | x
C[C@@H](C[N+](C)(C)C)OC(N)=O | x | 11%[21.5 µM] | -4%[21 µM] | 6% | x | x
COc1ccc(Oc2ncc3nc(-c4cn(C)c5ccccc45)c(=O)n(CCC#N)c3n2)cc1 | x | 12%[12.7 µM] | x | 23% | x | x
Clc1ccc(/C=N/N2CCCCC2)cc1 | -12% | -36%[59 µM] | -2% | 10% | 50µM* | -38%
O=C(COc1ccc([N+](=O)[O-])cc1)Nc1nc2c(s1)CCCC2 | 22% | -27%[59 µM] | -5% | x | -16% | -10%
Cn1c(=O)c2c(nc(N3CCOCC3)n2Cc2cccc(Br)c2)n(C)c1=O | 29% | 6%[59 µM] | 1% | x | 0% | -9%
COc1ccccc1-c1ccc(/C=C2/C=C(C)OC2=O)o1 | -13% | 16µM* | 5% | u | u | u
COC(=O)c1sc(-c2ccc(Cl)cc2)cc1NC(=O)COCC(=O)O | 23% | 56µM* | 7% | 3% | -20% | u
CCOC(=O)CSc1nc2sc3c(c2c(=O)n1CC)CCCC3 | 37% | u | 0%[12.3 µM] | x | -9% | 3%
O=[N+]([O-])c1ccc(N2CCCCC2)cc1 | 13% | 11% | x | 7% | -19% | -26%
C=C(C)CNC(=S)Nc1cccc2cnccc12 | 54% | 25% | 5% | -5% | -1% | 34%
C/C(=N/NC(=O)c1cc(O)c(O)c(O)c1)c1ccc([N+](=O)[O-])cc1 | u | 7.1µM* | -1% | 3.2µM* | 45µM* | 40µM*
CSc1nc2sc3c(c2c(=O)[nH]1)CCCC3 | 21% | -18% | 0% | 13% | -35% | -2%
SMILES | HP1b chromo inh | G9a block | TDP1 inh | Sfp inh | JMJD2A Tudor | BAZ2B inh
O=c1c2sc3ccccc3c2[nH]c(=S)n1CCN1CCOCC1 | 21% | 3.5µM* | 0% | 45µM* | u | -21%
COc1ccc(CN(C(=O)/C=C/c2ccco2)C2CCS(=O)(=O)C2)cc1 (centres undefined) | 3% | 50µM* | -1% | 14µM* | u | 50µM*
Oc1c(CN2CCN(c3ccccc3)CC2)cc(Br)c2cccnc12 | 40% | -9%[59 µM] | x | 13% | -36% | u
Cc1cc(C)n2nc(SCc3nnc(-c4cccs4)o3)nc2n1 | 30% | 6% | 2% | 19% | 2% | -12%
O=S(=O)(c1ccc2c(c1)OCCO2)N1CCN(S(=O)(=O)c2ccccc2Cl)CC1 | x | x | x | x | -10% | x
Cc1ccc(CN2CCc3nc(N4CCN(c5ccccc5F)CC4)ncc3C2)cc1C | 38% | 2%[59 µM] | 1% | x | -21% | -18%
Cc1ccc(-c2nc(=Nc3ccccc3)sn2-c2ccccc2)cc1 | -30%[57 µM] | x | 2% | x | -24%[57.1 µM] | x
C=CCC1(CC=C)CCCN1C(=O)CC1C(=O)NCCN1Cc1cccc(OC)c1OC (centres undefined) | 23% | -26% | -5% | 19% | -12% | -17%
CCN(CC)S(=O)(=O)c1ccc(OC)c(NC(=O)c2cc3c(=O)n4ccccc4nc3s2)c1 | 25% | 40µM* | -4% | 6% | -11% | 10%
O=C(NCc1cccnc1)C1CCN(Cc2cc3ccccc3n2Cc2ccccc2)CC1 | 13% | -5%[59 µM] | 5% | x | u | u
COc1cc(N2CCCC2)c(OC)cc1/C=C(/C#N)c1ccc(Br)cc1 | u | 2.8µM* | 8% | -11% | 20µM* | 13µM*
Cc1cc(C(=O)N2CCN(C(c3ccccc3)c3ccccc3)CC2)on1 | 65% | 17% | 6% | 11% | -14% | 8%
O=C1CC(c2ccco2)Sc2nc3ccccc3n21 (centres undefined) | 19% | 45µM* | 10% | u | 79µM* | -32%
Cn1c(-c2cc3c(C(F)(F)F)nn(C)c3s2)n[nH]c1=S | -11% | 32µM* | 12% | u | 11µM* | -35%
CCOc1ccc(CC(=O)C2=C(N3CCOCC3)CC(C)(C)CC2=O)cc1OCC | 28% | 25µM* | -8% | -2% | -19% | -24%
O=C(C1CC=CCC1)N1CCN(S(=O)(=O)c2ccc(F)cc2)CC1 (centres undefined) | 12% | u | -3% | x | 1% | 31%
CCc1c(C)n([O-])c2c([n+]1=O)CCC2 | 39% | 7%[12.7 µM] | 2% | 16% | -19% | 1%
CC(C)COC(=O)COc1cc(Cl)c(Cl)cc1Cl | x | 5%[0.501 µM] | 50µM* | x | x | 247%
Cc1c(C)c2cc(Cl)c(OCc3nn[nH]n3)cc2oc1=O | 13% | u | -3% | 79µM* | -32% | u
COc1cc(/C=N/Nc2ccc(C(F)(F)F)cn2)cc(OC)c1O | -2% | 40µM* | 0% | u | -8% | -18%
COc1ccccc1N1CCN(C2CCCN(C(=O)c3oc(C)cc3C)C2)CC1 (centres undefined) | -4% | x | 4% | -4% | -22% | -12%
